Results as given in PubChem BioAssay (Tox21).
A number with no mark means an inactive call. Results filed as inconclusive are left out. Entries that show only a call come without a potency. Activity calls are given as the source filed them. Unless noted, the call rests on the fitted dose curve; in most records, active means well fitted curve in the direction sought with a large enough effect in the repeat runs; inconclusive means weak or mixed curves; inactive means no such curve, though single readings can be large; an effect the other way counts as inactive or inconclusive.

Tests used:
[1] = qHTS assay to identify small molecule antagonists of the estrogen related receptor (ERR) signaling pathway from Tox21 library - cell viability counter screen (AID 1224834); further: nearly all actives have a fitted effect of over 30% in size
Procedure, shortened: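 ERR cells, 2,000/well; 6 h settle at 37 C/5% CO2; pin-tool compound transfer in DMSO; 17.5 h at 37 C; CellTiter-Fluor, 30 min; fluorescence intensity.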

[2] = molecular target: Luciferin 4-monooxygenase (Photinus pyralis) (UniProt P08659); assay: qHTS assay to identify small molecule inhibitors of firefly luciferase (AID 1224835); further: nearly all actives have a fitted effect of over 25% in size; further: potency means the concentration at half of the fitted maximal effect
Procedure, shortened: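 Inhibition of purified Photinus luciferase is measured by luminescence. Substrate levels (D-luciferin, ATP) sit at their KM values. Each compound is tested in a concentration series.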

[3] = qHTS assay to identify small molecule agonists of the constitutive androstane receptor (CAR) signaling pathway - cell viability counter screen (AID 1224836); further: nearly all actives have a fitted effect of over 45% in size
Procedure, shortened: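 HepG2 cells stably carrying hCAR and a CYP2B6-2.2kb reporter were plated 4 h, then given compounds at 15 concentrations plus PK11195 (final 0.75 uM). After 23 h at 37 C, viability was read by CellTiter-Fluor fluorescence.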

[4] = qHTS assay to identify small molecule antagonists of the constitutive androstane receptor (CAR) signaling pathway - cell viability counter screen (AID 1224837); further: nearly all actives have a fitted effect of over 45% in size
Procedure, shortened: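 Viability was measured with CellTiter-Fluor in a HepG2 line carrying stably transfected hCAR and a CYP2B6-2.2kb construct. Cells were exposed for 23 hr at 37 C to 15 compound concentrations with 50 nM CITCO as agonist.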

[5] = qHTS assay to identify small molecule antagonists of the estrogen related receptor signaling pathway with the pleiotropic PPARgamma coactivator (PGC) from Tox21 10K library - cell viability counter screen (AID 1224840; active means well fitted cell-killing curve with a large enough effect in the repeat runs, not every such curve was filed as active; further: nearly all actives have a fitted effect of over 40% in size)
Procedure, shortened: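 Multiplexed viability counter screen in the PGC/ERR cell line: cells treated with DMSO-dissolved compounds for 17.5 hours at 37 C, then viability measured as CellTiter-Fluor fluorescence.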

[6] = qHTS assay to identify small molecule antagonists of the estrogen related receptor signaling pathway with the pleiotropic PPARgamma coactivator (PGC) from Tox21 10K library (AID 1224841; call rule not given here; further: actives are mostly falling curves and most rising ones were filed inactive; nearly all actives have a fitted effect of over 50% in size)
Procedure, shortened: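 Steps: plate 2,000 PGC/ERR cells per well; incubate 6 h at 37 C with 5% CO2; transfer compounds from DMSO stocks by pin tool; incubate 18 h at 37 C; add One-Glo; measure luminescence 30 min later.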

[7] = molecular target: Thyrotropin receptor (Homo sapiens) (UniProt P16473); assay: qHTS assay to identify small molecule agonists of the thyroid stimulating hormone receptor (TSHR) signaling pathway (AID 1224843; calls by dose curve; further: nearly all actives have a fitted effect of over 45% in size)
Procedure, shortened: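 A cell-based cAMP HTRF format was run in TSHR-transfected HEK293 cells, 800 per well. Treatment: 30 min, room temperature. Detection: 1 h with labelled cAMP and anti-cAMP cryptate. Concentration-response over 15 points, three replicates.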

[8] = qHTS assay to identify small molecule agonists of H2AX (AID 1224845; active means well fitted activation curve with a large enough effect in the signal ratio in the repeat runs, not every such curve was filed as active; the % refers to the signal ratio)
Procedure, shortened: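 Phospho-H2AX Ser139 measured by HTRF (ex 320 nm; em 665 and 620 nm) after 24 hr antibody incubation. Compounds, 15 concentrations, 0.76% DMSO, were applied to CHO-K1 cells for 3hr at 37C before lysis.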

[9] = qHTS assay to identify small molecule agonists of H2AX - cell viability counter screen (AID 1224847; calls by dose curve; further: top concentration of the series differs between compounds; nearly all actives have a fitted effect of over 30% in size)
Procedure, shortened: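 Wild-type CHO-K1 cells (10% FBS medium) were plated overnight at 37C, exposed to compounds at 15 concentrations for 3 hr at 37C (0.76% DMSO final), and viability was read as CellTiter-Glo luminescence after 30 min at room temperature.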

[10] = qHTS assay to identify small molecule antagonists of the estrogen related receptor (ERR) signaling pathway from Tox21 library (AID 1224848); further: nearly all actives have a fitted effect of over 50% in size
Procedure, shortened: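 ERR cell line, 2,000 cells/well. 6 h settle, then compound (DMSO) added; 18 h at 37 C; ONE-Glo luminescence after 30 min RT.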

[11] = qHTS RealTime-Glo MT Cell Viability Assay in HepG2 cells - 24 hour (AID 1224867); further: nearly all actives have a fitted effect of over 50% in size
Procedure, shortened: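 HepG2 cells (600/well) were dispensed with RealTime-Glo reagents, incubated 5 h at 37 °C, then treated with compounds in DMSO for up to 40 h. Nonlytic NanoLuc luminescence reflecting viable cells was read at each stated time point.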

[12] = A CellTox Green Cytotoxicity Assay to monitor cytotoxicity in HEK293 cells - 0 hour (AID 1224869); further: nearly all actives have a fitted effect of over 50% in size
Procedure, shortened: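 Cells (HEK293, 600/well) and dye reagent are dispensed together. After 5 h at 37 C, 23 nL compound is pinned in. Plates stay at 37 C for 40 h with fluorescence read at 0h, 8h, 16h, 24h, 32h and 40h.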

[13] = qHTS RealTime-Glo MT Cell Viability Assay in HepG2 cells - 40 hour (AID 1224870); further: nearly all actives have a fitted effect of over 50% in size
Procedure, shortened: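 Real-time viability: cells seeded at 600 per well together with NanoLuc and cell-permeant prosubstrate, compounds added after 5 h incubation. Luminescence tracked at 0, 8, 16, 24, 32 and 40 h of exposure.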

[14] = molecular target: Nuclear receptor subfamily 1 group I member 3 (Homo sapiens) (UniProt Q14994); assay: qHTS assay to identify small molecule agonists of the constitutive androstane receptor (CAR) signaling pathway (AID 1224839);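 further: HepG2 cells stably carrying human CAR and a CYP2B6 luciferase reporter; nearly all actives have a fitted effect of over 15% in size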
Procedure, shortened: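 HepG2 cells stably expressing hCAR and a CYP2B6-2.2kb luciferase reporter were treated with compounds at 15 concentrations plus 0.75 uM PK11195 (final) for 24 h at 37 C; luminescence was read after ONE-Glo addition.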

[15] = qHTS assay to identify small molecule agonists of the hypoxia (HIF-1) signaling pathway (AID 1224846; active means well fitted activation curve with a large enough effect in the signal ratio in the repeat runs, not every such curve was filed as active; the % refers to the signal ratio)
Procedure, shortened: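 Compounds from the Tox21 10K library, dissolved in DMSO, are tested for induction of a hypoxia response element–controlled beta-lactamase reporter in ME-180 cells. Exposure lasts 17 hrs at 37C after a 5 hr settling period, followed by CCF4-AM FRET substrate.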

[16] = qHTS RealTime-Glo MT Cell Viability Assay in HEK293 cells - 32 hour (AID 1224868)
Procedure, shortened: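 HEK293 cells seeded with NanoLuc/prosubstrate reagent, rested 5 h at 37 C, then dosed and kept at 37 C up to 40 h. Nonlytic real-time luminescence from viable cells read at 0, 8, 16, 24, 32 and 40 h.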

[17] = qHTS assay to identify small molecule agonists of the hypoxia (HIF-1) signaling pathway - cell viability counter screen (AID 1224844; calls by dose curve; further: nearly all actives have a fitted effect of over 50% in size)
Procedure, shortened: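 Cytotoxicity was measured in parallel with the HRE-driven beta-lactamase readout: after 17 hrs of compound exposure at 37C, HRE-bla ME-180 cells received CellTiter-Glo and luminescence was recorded 30 min later.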

[18] = qHTS assay to identify small molecule agonists of the estrogen related receptor (ERR) signaling pathway from Tox21 library (AID 1224849; calls by dose curve; further: nearly all actives have a fitted effect of over 15% in size); details: ERR reporter cell line, ONE-Glo luciferase, 18 h; at 92.4 µM (top of the series) unless noted
Procedure, shortened: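 Cells carrying the ERR reporter were plated and allowed to settle for 6 h, exposed to library compounds for 18 h at 37 C, then lysed with ONE-Glo and luminescence measured.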

Chain of Nuclear receptor subfamily 1 group I member 3 (Homo sapiens) (Q14994 whole entry, looked up): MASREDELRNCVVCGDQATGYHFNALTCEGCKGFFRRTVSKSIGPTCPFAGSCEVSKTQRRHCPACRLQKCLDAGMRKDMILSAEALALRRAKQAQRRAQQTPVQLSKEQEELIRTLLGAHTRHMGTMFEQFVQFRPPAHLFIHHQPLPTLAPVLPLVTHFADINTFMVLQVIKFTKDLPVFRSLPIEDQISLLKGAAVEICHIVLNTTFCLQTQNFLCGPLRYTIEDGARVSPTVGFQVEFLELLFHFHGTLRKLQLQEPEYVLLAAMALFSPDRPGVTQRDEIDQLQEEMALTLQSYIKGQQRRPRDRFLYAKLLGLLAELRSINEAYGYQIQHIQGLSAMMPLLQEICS
Chain of Thyrotropin receptor (Homo sapiens) (P16473 whole entry, looked up): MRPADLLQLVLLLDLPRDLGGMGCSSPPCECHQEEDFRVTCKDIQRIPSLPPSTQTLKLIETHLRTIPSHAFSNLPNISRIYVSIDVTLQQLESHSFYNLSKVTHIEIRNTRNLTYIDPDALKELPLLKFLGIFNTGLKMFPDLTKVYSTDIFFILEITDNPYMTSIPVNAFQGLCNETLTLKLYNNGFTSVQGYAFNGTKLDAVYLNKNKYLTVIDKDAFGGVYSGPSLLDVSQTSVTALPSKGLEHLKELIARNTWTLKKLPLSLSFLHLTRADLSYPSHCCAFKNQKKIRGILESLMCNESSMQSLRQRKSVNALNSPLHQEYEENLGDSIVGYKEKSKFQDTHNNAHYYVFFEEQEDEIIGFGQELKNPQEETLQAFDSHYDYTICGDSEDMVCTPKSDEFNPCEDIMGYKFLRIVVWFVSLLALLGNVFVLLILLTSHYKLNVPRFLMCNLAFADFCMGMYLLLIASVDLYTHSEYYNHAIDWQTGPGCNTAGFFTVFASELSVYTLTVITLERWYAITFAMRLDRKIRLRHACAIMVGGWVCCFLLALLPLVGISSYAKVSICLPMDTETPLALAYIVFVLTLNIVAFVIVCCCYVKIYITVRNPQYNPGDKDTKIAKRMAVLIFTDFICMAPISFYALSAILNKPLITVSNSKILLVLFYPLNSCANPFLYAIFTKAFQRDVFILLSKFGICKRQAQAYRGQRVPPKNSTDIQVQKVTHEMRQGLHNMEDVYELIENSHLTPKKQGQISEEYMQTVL
Chain of Luciferin 4-monooxygenase (Photinus pyralis) (P08659 whole entry, looked up): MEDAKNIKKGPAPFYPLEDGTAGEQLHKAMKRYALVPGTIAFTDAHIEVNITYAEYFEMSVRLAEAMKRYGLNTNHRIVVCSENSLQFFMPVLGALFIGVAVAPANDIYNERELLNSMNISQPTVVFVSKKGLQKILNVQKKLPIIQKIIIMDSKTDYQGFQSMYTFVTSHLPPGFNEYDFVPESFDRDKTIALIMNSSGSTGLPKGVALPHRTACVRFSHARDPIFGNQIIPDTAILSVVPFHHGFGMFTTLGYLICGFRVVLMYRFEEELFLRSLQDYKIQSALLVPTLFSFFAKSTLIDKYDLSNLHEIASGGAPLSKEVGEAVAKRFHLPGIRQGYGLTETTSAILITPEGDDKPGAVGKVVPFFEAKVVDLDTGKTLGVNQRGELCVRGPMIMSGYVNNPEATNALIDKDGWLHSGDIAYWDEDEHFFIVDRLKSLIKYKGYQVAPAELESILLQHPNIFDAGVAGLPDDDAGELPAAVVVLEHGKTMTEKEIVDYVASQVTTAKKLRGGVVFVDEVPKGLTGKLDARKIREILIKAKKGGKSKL

## O=C(O)Cn1c(C(=O)Nc2nc(-c3ccccc3Cl)cs2)cc2ccccc21
[1]
  Potency: inactive
[2]
  Potency: 13.8 µM (active)
[3]
  Potency: inactive
[4]
  Potency: inactive
[5]
  Potency: inactive
[6]
  Potency: inactive
[7]
  Potency: inactive
[8]
  Potency: inactive
[9]
  Potency: inactive
[10]
  Potency: inactive
[11]
  Potency: inactive
[12]
  Potency: inactive
[13]
  Potency: inactive

## Cc1ccc(O)c([C@H](CCN(C(C)C)C(C)C)c2ccccc2)c1
[1]
  Potency: inactive
[2]
  Potency: inactive
[3]
  Potency: inactive
[4]
  Potency: inactive
[14]
  Potency: inactive
[7]
  Potency: inactive
[15]
  outcome: inactive
[9]
  Potency: inactive
[11]
  Potency: inactive
[16]
  Potency: inactive
[12]
  Potency: inactive
[13]
  Potency: inactive

## O=C(C(=O)c1ccc(Br)cc1)c1ccc(Br)cc1
[1]
  viability change, negative = cytotoxic: -1.64% [at 19 µM]
[2]
  activity change, negative = inhibition: 1.95% [at 23.6 µM]
[3]
  viability change, negative = cytotoxic: 3.05% [at 19 µM]
[4]
  activity change, negative = cytotoxicity: -2.27% [at 19 µM]
[14]
  activation: 2.8% [at 19 µM]
[5]
  viability change, negative = cytotoxic: 3.02% [at 19 µM]
[7]
  activation: 3.26% [at 19 µM]
[17]
  activity change, negative = cytotoxicity: -11.6% [at 15.8 µM]
[9]
  activity change, negative = cytotoxicity: 0.693% [at 31.6 µM]
[10]
  activity, negative = inhibition: -0.511% [at 19 µM]
[18]
  activity change, positive = activation: 0.063% [at 19 µM]
[11]
  activity change, negative = cytotoxicity: -0.799% [at 15.8 µM]
[16]
  activity change, negative = cytotoxic: 3.98% [at 15.8 µM]
[12]
  cytotoxicity: 1.99% [at 15.8 µM]
[13]
  activity change, negative = cytotoxic: 6.88% [at 15.8 µM]

## CCOc1cc(OCC)c(C(=O)CCC(=O)O)cc1OCC
[1]
  Potency: inactive
[2]
  Potency: inactive
[3]
  Potency: inactive
[4]
  Potency: inactive
[14]
  Potency: inactive
[5]
  Potency: inactive
[17]
  Potency: inactive
[8]
  Potency: inactive
[15]
  outcome: inactive
[9]
  Potency: inactive
[11]
  Potency: inactive
[16]
  Potency: inactive
[12]
  Potency: inactive
[13]
  Potency: inactive

## O=C(O)Cc1sc(-c2ccccc2)nc1-c1ccc(Cl)cc1
[1]
  Potency: inactive
[2]
  Potency: inactive
[3]
  Potency: inactive
[4]
  Potency: inactive
[5]
  Potency: inactive
[6]
  Potency: inactive
[7]
  Potency: inactive
[15]
  outcome: inactive
[9]
  Potency: inactive
[18]
  activity change, positive = activation: -15.3% [at 42.5 µM]
[11]
  Potency: inactive
[16]
  Potency: inactive
[12]
  Potency: inactive
[13]
  Potency: inactive

## C[Si](C)O[Si](C)(C)O[Si](C)(C)O[Si](C)C
[1]
  Potency: inactive
[2]
  Potency: inactive
[3]
  Potency: inactive
[4]
  Potency: inactive
[5]
  Potency: inactive
[7]
  Potency: inactive
[17]
  Potency: inactive
[8]
  Potency: inactive
[15]
  outcome: inactive
[9]
  Potency: inactive
[11]
  Potency: inactive
[16]
  Potency: inactive
[12]
  Potency: inactive
[13]
  Potency: inactive

## O=CNc1ccccc1
[1]
  Potency: inactive
[2]
  Potency: inactive
[3]
  Potency: inactive
[4]
  Potency: inactive
[14]
  Potency: inactive
[5]
  Potency: inactive
[6]
  Potency: inactive
[8]
  Potency: inactive
[15]
  outcome: inactive
[9]
  Potency: inactive
[10]
  Potency: inactive
[18]
  activity change, positive = activation: -1.57%
[11]
  Potency: inactive
[16]
  Potency: inactive
[12]
  Potency: inactive
[13]
  Potency: inactive
